Screening data: PubChem BioAssay, NMMLSC
The list is not random: actives were taken first. Their share in the collection is about 1.2%.
GSH fluor: compound fluorescence on glutathione beads, profiling panel, artefact control, biophysical, 488/530 nm, flow cytometry; fluorescence (KMESF) at 10 µM; hit rate 0.25% among 190,000; GSH beads flow cytometry, compound fluorescence 488/530 nm; active compounds read high; AID 1776, 2009; in the data active = fluorescence above about 89;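 note: glutathione beads carrying GST-tagged Bcl family fusion proteins plus one bare bead set; values are compound well signal with DMSO vehicle wells as background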
Avidin fluor: green autofluorescence of compounds with avidin beads – biophysical, 488/530 nm, flow cytometry, artefact control, profiling panel; compound fluorescence 488/530 nm; active compounds read high; fluorescence (KMESF) at 10 µM; hit rate 0.38% among 220,000; AID 1775, 2009; in the data active = fluorescence above about 47
RGS8-Gao reg: RGS8-Galphao binding modulators, primary screen, biochemical, multiplexed bead flow cytometry; Guanine nucleotide-binding protein G(o) subunit alpha (Homo sapiens), P09471; actives lie on both sides; response (percent of control binding), % at 10 µM; hit rate 0.34% among 220,000; in the data active = response below about 60% or above about 140%; inactive = in between;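 note: Galphao activated as the GDP aluminium fluoride complex binding bead-coupled RGS8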
Target sequence (P09471 whole entry, looked up): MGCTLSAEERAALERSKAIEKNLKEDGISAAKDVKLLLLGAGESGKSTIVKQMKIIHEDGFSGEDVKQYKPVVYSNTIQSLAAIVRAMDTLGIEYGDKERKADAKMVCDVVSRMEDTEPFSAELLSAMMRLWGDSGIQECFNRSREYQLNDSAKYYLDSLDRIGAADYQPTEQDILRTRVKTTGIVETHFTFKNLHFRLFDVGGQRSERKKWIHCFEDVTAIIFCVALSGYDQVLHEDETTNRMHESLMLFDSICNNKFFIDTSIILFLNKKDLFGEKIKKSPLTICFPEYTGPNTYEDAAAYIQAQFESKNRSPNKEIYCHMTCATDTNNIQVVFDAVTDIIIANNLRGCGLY
RGS4-Gao reg: modulators of RGS4 binding to Galphao, primary screen, biochemical, multiplexed bead flow cytometry; Guanine nucleotide-binding protein G(o) subunit alpha (Homo sapiens), P09471; actives lie on both sides; binding response (% of control), % at 10 µM; hit rate 0.33% among 220,000; in the data active = binding response below about 49% or above about 150%; inactive = in between;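 note: fluorescent Galphao activated with aluminum fluoride binding bead-coupled RGS4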
RGS7-Gao reg: RGS7-Galphao binding modulators, primary screen, biochemical, multiplexed bead flow cytometry; Guanine nucleotide-binding protein G(o) subunit alpha (Homo sapiens), P09471; actives lie on both sides; binding response (% of control), % at 10 µM; hit rate 0.35% among 220,000; in the data active = binding response below about 49% or above about 150%; inconclusive = no clear call, values can overlap the other calls; inactive = in between;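 note: fluorescent Galphao held in activated GDP-AlF4 state binding bead-coupled RGS7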
RGS16-Gao HTS: modulators of RGS16 binding to Galphao, primary screen, biochemical, human proteins, multiplexed bead flow cytometry | bead-based flow cytometry RGS16-Galphao binding, fluorescence; actives lie on both sides | binding response (% of control), % at 10 µM | hit rate 0.38% among 220,000 | AID 1441, 2008;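 note: Galphao activated by GDP with aluminum fluoride before binding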
Target sequence (O15492 whole entry, looked up): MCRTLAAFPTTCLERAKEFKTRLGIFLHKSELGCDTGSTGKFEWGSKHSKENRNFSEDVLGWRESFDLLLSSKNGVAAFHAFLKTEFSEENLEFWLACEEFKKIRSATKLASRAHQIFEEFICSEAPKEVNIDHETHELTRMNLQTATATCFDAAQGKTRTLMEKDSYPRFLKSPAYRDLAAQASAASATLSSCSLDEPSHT
Target sequence (P09471 whole entry, looked up): as the sequence (P09471 whole entry, looked up) above
RGS4-Gao HTS: modulators of RGS–Galpha-o binding, primary screen, biochemical, multiplexed beads, flow cytometry, RGS4/7/8/16/19 | shares compounds with RGS16-Gao HTS | multiplexed bead flow cytometry | RGS4–Galpha-o binding response, % at 10 µM | hit rate 99% among 1,600 | AID 1504, 2009;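 note: fluorescently labeled Galpha-o bound to GDP with aluminium fluoride binding biotinylated RGS beads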
Biotin-avidin: disruption of biotin probe capture by avidin, counter-screen for RGS protein interaction modulators, biochemical, flow cytometry, bead-based | inhibition, % at 10 µM | 1,700 tested, under 10 active | AID 1783, 2009 | shares compounds with RGS16-Gao HTS | streptavidin beads, fluorescein-biotin binding;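 active = inhibition above 50%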;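 note: median green fluorescence of gated singlet beads compared with DMSO control wells; 0% = DMSO wells and 100% = complete loss of bead fluorescence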
RGS8-Gao single: RGS8-Galphao binding modulators, confirmation, biochemical, multiplexed bead flow cytometry, single concentration; bead-based flow cytometry RGS8-Galphao binding, fluorescence; actives lie on both sides; AID 1836, 2009; shares compounds with RGS16-Gao HTS; binding response (% of control), % at 10 µM; hit rate 3% among 1,700; in the data active = binding response below about 72% or above about 130%; inactive = in between;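 note: Galphao activated as GDP AlF4 complex before binding bead RGS8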
RGS7-Gao single: RGS7-Galphao binding modulators, confirmation, biochemical, multiplexed bead flow cytometry, single concentration. response (percent of control binding), % at 10 µM. hit rate 7.8% among 1,700. shares compounds with RGS16-Gao HTS. bead-based flow cytometry RGS7-Galphao binding; actives lie on both sides. AID 1837, 2009; in the data active = response below about 75% or above about 130%; inactive = in between;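 note: fluorescent Galphao activated with GDP and aluminum fluoride binding bead-coupled RGS7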
RGS16-Gao conf: modulators of RGS16-Galphao protein binding, confirmation, biochemical, single concentration, multiplexed bead flow cytometry; hit rate 4% among 1,700; bead-based flow cytometry; actives lie on both sides; response (% of control binding), % at 10 µM; shares compounds with RGS16-Gao HTS; in the data active = response below about 74% or above about 130%; inactive = in between;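 note: Galphao activated as the GDP aluminium fluoride complex binding bead-coupled RGS16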
RGS4-Gao confirm: modulators of RGS4-Galphao protein binding, confirmation, biochemical, single concentration, multiplexed bead flow cytometry; hit rate 4% among 1,700; binding response (% of control), % at 10 µM; shares compounds with RGS16-Gao HTS; actives lie on both sides; in the data active = binding response below about 74% or above about 130%; inactive = in between
RGS19-Gao conf: regulators of RGS19-Galphao binding, confirmation, biochemical, single point, multiplexed bead flow cytometry; shares compounds with RGS16-Gao HTS; response (percent of control binding), % at 10 µM; hit rate 5% among 1,700; bead-based flow cytometry RGS19-Galphao binding; actives lie on both sides; in the data active = response below about 50% or above about 160%; inactive = in between;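 note: 100% = no compound control and 0% = blank background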
* = called active by the depositor; [ ] = dose if it differs, or a comment. Unless noted, the rule behind the calls is not given here.

Results for CC(C)N1CCc2c(sc(NC(=O)c3nc4ccccc4s3)c2C(N)=O)C1 ?
GSH fluor: 12; Avidin fluor: 11; RGS8-Gao reg: 104; RGS4-Gao reg: 105; RGS7-Gao reg: 101; RGS16-Gao HTS: 108

What do the screens show for `O=C(CSc1nnc(CCCO)n1-c1ccccc1)NCCc1ccccc1`?
GSH fluor: 28; Avidin fluor: -1; RGS8-Gao reg: 8.7*; RGS4-Gao reg: 22*; RGS7-Gao reg: 16*; RGS16-Gao HTS: 0.4*; Biotin-avidin: -1; RGS8-Gao single: 108; RGS7-Gao single: 107; RGS16-Gao conf: 109; RGS4-Gao confirm: 103; RGS19-Gao conf: 118

Results for Cc1ccc(-n2cc(S(=O)(=O)c3ccc(C)cc3)[nH]c2=O)cc1 ?
GSH fluor: 17; Avidin fluor: 9; RGS8-Gao reg: 95; RGS4-Gao reg: 93; RGS7-Gao reg: inconclusive; RGS16-Gao HTS: 93

Results for FC(F)(F)c1cccc(NC(=S)NCC2COc3ccccc3O2)c1 (stereo not given) ?
GSH fluor: 6; Avidin fluor: 14; RGS8-Gao reg: 100; RGS4-Gao reg: 102; RGS7-Gao reg: 104; RGS16-Gao HTS: 109

Results for O=C(Nc1ccc(Oc2ccccc2)cc1)C1CCCO1 (stereo not given) ?
GSH fluor: 27; Avidin fluor: 17; RGS8-Gao reg: 97; RGS4-Gao reg: 94; RGS7-Gao reg: 93; RGS16-Gao HTS: 89

Results for C/C=C(\C)C(=O)NCCN1C2=NC[C@H](Cc3ccccc3)N2C[C@H]1Cc1ccc(O)cc1 ?
GSH fluor: 20; Avidin fluor: 0; RGS8-Gao reg: 24*; RGS4-Gao reg: 34*; RGS7-Gao reg: 20*; RGS16-Gao HTS: 19*; Biotin-avidin: -2; RGS8-Gao single: 103; RGS7-Gao single: 104; RGS16-Gao conf: 99; RGS4-Gao confirm: 99; RGS19-Gao conf: 112

What do the screens show for `COCCCn1c(SCC(=O)NCc2ccccc2)nc2ccccc2c1=O`?
GSH fluor: 14; Avidin fluor: 6; RGS8-Gao reg: 105; RGS4-Gao reg: 106; RGS7-Gao reg: 108; RGS16-Gao HTS: 112

What do the screens show for `CCOCCCNC(=O)C(NC(=O)Cc1cccs1)c1ccc(Cl)cc1` (stereo not given)?
GSH fluor: 16; Avidin fluor: 9; RGS8-Gao reg: 103; RGS4-Gao reg: 105; RGS7-Gao reg: inconclusive; RGS16-Gao HTS: 103

How did CCOc1ccc(NC(=O)CN(C)S(=O)(=O)c2ccc3c(c2)CCC(=O)N3)cc1 do in these assays?
Avidin fluor: 9; RGS8-Gao reg: 101; RGS4-Gao reg: 97; RGS7-Gao reg: inconclusive; RGS16-Gao HTS: 99

How did COC(=O)c1ccccc1NC(=S)N(Cc1ccc2c(c1)OCO2)Cc1cc2cc(C)ccc2[nH]c1=O do in these assays?
GSH fluor: 9; Avidin fluor: 12; RGS8-Gao reg: 128; RGS4-Gao reg: 107; RGS7-Gao reg: 113; RGS16-Gao HTS: 264*[activator]; RGS4-Gao HTS: 107*; Biotin-avidin: -1; RGS8-Gao single: 101; RGS7-Gao single: 101; RGS16-Gao conf: 100; RGS4-Gao confirm: 100; RGS19-Gao conf: 88

What do the screens show for `CC(=O)C1=C(O)C(=O)N(Cc2cccnc2)C1c1ccc(Cl)cc1` (stereo not given)?
GSH fluor: 16; Avidin fluor: 21; RGS8-Gao reg: 100; RGS4-Gao reg: 100; RGS7-Gao reg: 102; RGS16-Gao HTS: 100

Results for CCC12CN3CCN(CC(C3)/C1=N\NC(=O)c1ccc(Cl)cc1)C2 ?
GSH fluor: 12; Avidin fluor: 6; RGS8-Gao reg: 97; RGS4-Gao reg: 99; RGS7-Gao reg: 90; RGS16-Gao HTS: 94

How did CC(c1ccccc1)N(NC(=O)C(O)(c1ccccc1)c1ccccc1)C(=O)c1ccccc1 (stereo not given) do in these assays?
GSH fluor: 14; Avidin fluor: 3; RGS8-Gao reg: 103; RGS4-Gao reg: 100; RGS7-Gao reg: 101; RGS16-Gao HTS: 105

Results for Cc1cccc(NC(=O)Cn2c([N+](=O)[O-])cnc2C)c1C ?
GSH fluor: 18; Avidin fluor: 14; RGS8-Gao reg: 105; RGS4-Gao reg: 103; RGS7-Gao reg: 105; RGS16-Gao HTS: 109

Results for O=C(CCc1nc2ccccc2c(=O)[nH]1)Nc1ccc(Cl)c(Cl)c1 ?
GSH fluor: 4; Avidin fluor: 7; RGS8-Gao reg: 69; RGS4-Gao reg: 86; RGS7-Gao reg: 86; RGS16-Gao HTS: 9.1*; RGS4-Gao HTS: 86*; Biotin-avidin: 2; RGS8-Gao single: 102; RGS7-Gao single: 102; RGS16-Gao conf: 101; RGS4-Gao confirm: 98; RGS19-Gao conf: 107

Results for O=C(COC(=O)Cn1cnc2ccccc21)NCc1ccc(F)cc1 ?
GSH fluor: 15; Avidin fluor: 9; RGS8-Gao reg: 102; RGS4-Gao reg: 101; RGS7-Gao reg: inconclusive; RGS16-Gao HTS: 103
